Data from PubChem BioAssay AID493078 (National Center for Advancing Translational Sciences (NCATS), 2011).
This is one part of the list. A call without a number means that no potency is given here. Results filed as inconclusive are left out. The source made the active and inactive calls. The call rests on the fitted dose curve; in most records, active means well fitted activation curve with a large enough effect; inconclusive means small, poorly fitted or top-dose-only effect; inactive means flat fitted curve, though single readings scatter. Where a SMILES comes first, the peptide text is derived from it. The star is where a group is joined. OPac = O=C(CO*)c1ccccc1; Bz = O=C(c1ccccc1)*

Target: Thyrotropin-releasing hormone receptor (Homo sapiens) (UniProt P34981)
Sequence (P34981 whole entry, looked up): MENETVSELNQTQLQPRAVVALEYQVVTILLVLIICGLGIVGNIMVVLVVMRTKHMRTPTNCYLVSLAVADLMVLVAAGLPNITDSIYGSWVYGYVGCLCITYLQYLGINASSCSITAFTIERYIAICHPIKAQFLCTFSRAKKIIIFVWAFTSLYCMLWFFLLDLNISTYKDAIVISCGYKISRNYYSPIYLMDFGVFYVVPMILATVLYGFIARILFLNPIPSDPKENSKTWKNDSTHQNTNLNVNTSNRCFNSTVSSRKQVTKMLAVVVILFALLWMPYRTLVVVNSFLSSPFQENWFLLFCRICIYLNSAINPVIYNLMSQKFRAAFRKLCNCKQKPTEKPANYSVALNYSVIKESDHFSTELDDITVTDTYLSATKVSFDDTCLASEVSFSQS
Experiment: qHTS for Small Molecule Agonists and Allosteric Enhancers of Human TRH Receptor: Confirmation Screen for Agonists; further: nearly all actives have a fitted effect of over 75% in size
Conditions: TRHR-expressing cells, agonist activation read-out; series mostly up to 46.1 µM
Description: NIH Chemical Genomics Center [NCGC]
NIH Molecular Libraries Probe Centers Network [MLPCN]
Assay Submitter (PI): Marvin Gershengorn
This project aims to identify small drug-like molecules that activate (agonists) the thyrotropin releasing hormone (TRH) receptor (TRHR) or enhance its TRH-stimulated activity (allosteric enhancers). TRHR, a drug-accessible cell surface receptor expressed in specific brain regions, and its ligand TRH have been implicated in several central nervous system disorders, including depression and anxiety. Small molecule TRHR agonists or allosteric enhancers that are metabolically stable and able to cross the blood-brain barrier might serve as probes to elucidate the roles of brain TRH receptors in animal models, and might be valuable as lead compounds for the development of drugs to treat patients with central nervous system disorders.
Upon TRHR-Gq activation in TRHR cells, intracellular calcium is released from stores in the endoplasmic reticulum.
For the HTS assay freshly prepared cells are plated at a density of 2000/well in 3 ul of complete DMEM medium containing 10% serum in 1536-well plates and cultured over night at 37 C in a humidified incubator with 5% CO2. The next day, 2 ul of a no wash calcium dye (ABD Bioquest) was added to the cells and plates were incubated at room temperature for 1 hour. For the assay, assay plates were loaded into the FDSS kinetic plate reader. A 10 cycle (1 second/cycle) baseline measurement is taken and then the FDSS online 1536 pintool delivers 23 nl of compound library (as well as TRH controls) to the plate. The plate is measured for kinetically at 1 cycle/sec for 180 seconds and is considered to be the agonist portion of the assay (eg, compounds which activate a positive calcium response during this portion are flagged as potential agonists). Following the 180 second read, 1 ul of either an EC20 (positive modulation assay) is delivered by an onboard pipette head. Measurements are taken kinetically for an additional 180 seconds.
TRHR FDSS Screening Protocol
1. Reagent, 3 uL 2000 cells/well 1536 TC treated Black plate in media containing 10% FCS
2. Time, 18 hours, 33.5C 5% CO2 (cells grown at 37C)
3. Reagent, 2 uL ABD fluo-8 Ca dye
4. Time, 30 min-1.5hrs hours, Room temp (6 plates/batch)
5. Detector, EX 480/EM 530C, FDSS 10 cycles baseline (1sec/cycle)
6. Compound, 23 nL of stock solution from library
7. Detector, EX 480/EM 530C, FDSS 230 cycles (1sec/cycle) Agonist mode
8. Compound, 1 ul EC20 of TRH made up in HEPES HBSS, 10 nM final
9. Detector, EX 480/EM 530C, FDSS 100 cycles (1sec/cycle) Potentiator mode
Potency means the concentration at half of the fitted maximal effect.

Compound	Potency
COc1ccc(Cl)cc1NC(=O)CN(C)Cc1ccc(OC)c(OC)c1	inactive
COc1ccc(CCn2ccc(O)c(Cc3ccc(Cl)cc3Cl)c2=O)cc1OC	inactive
CC(C)c1nnc(NC(=O)CCC(=O)N2CCN(c3cccc(Cl)c3)CC2)s1	inactive
NC(N)=Nc1nc(-c2ccccc2)c2cc(Cl)ccc2n1	inactive
CCOC(=O)C1=C(O)/C(=C/c2cc(C)n(-c3ccccc3)c2C)N=C1C	inactive
CC(=O)N1CCN(CC(=O)Nc2ccc(C)c(F)c2)CC1	inactive
Cc1cc(C(=O)CCl)c(C)n1CC1COc2ccccc2O1 (stereo not given)	inactive
Cc1cc(S(=O)(=O)c2cc3ccc(O)c(C)c3oc2=O)ccc1F	20.6 µM (active)
c1cnc(N2CCN(c3ccc4ccccc4n3)CC2)nc1	inactive
COc1cc(/C=C(\C#N)c2nc3ccccc3[nH]2)ccc1O	20.6 µM (active)
C/C(=C\c1ccco1)CN1CCC(N2CCC(C(=O)N3CCOCC3)CC2)CC1	inactive
NS(=O)(=O)c1cccc(NC(=O)CSc2nc3ccccc3n2-c2ccccc2)c1	inactive
CC(=O)c1cc(NC(=O)c2ccccc2)c(=O)oc1/C=C/N(C)C	20.6 µM (active)
O=C1C(=O)N(CCCO)C(c2ccccc2)/C1=C(\O)c1ccc(Br)cc1 (stereo not given)	inactive
C/C(=N/OC(=O)c1ccc(Br)cc1)c1ccc(C)cc1	inactive
Cc1csc(CN(C)C(=O)CC2C(=O)NCCN2CC(C)(C)C)n1 (stereo not given)	inactive
Cc1c(/C=N\NC(=O)c2cc3ccccc3o2)c2ccccc2n1C	inactive
CCOc1ncccc1C(=O)OCC(=O)N1c2ccccc2CC1C (stereo not given)	inactive
CC(=O)n1c(C=Nc2ccccc2)c(O)c2ccccc21	20.6 µM (active)
CN(C(=O)CSc1nnc(Nc2ccccc2)s1)C1CCS(=O)(=O)C1 (stereo not given)	inactive

Compound	Potency
Cn1cccc1C1(C(F)(F)F)NCCNC1=O (stereo not given)	inactive
CCc1ccccc1NC(=O)/C(=C/c1ccccc1)c1ccccc1	inactive
Cc1ccc(Cl)c(OCC(=O)N2CCc3ccccc3C2)c1	inactive
Cc1nn(Cc2ccccc2)c(C)c1C(=O)N1CCN(CC(=O)Nc2ccccc2Cl)CC1	inactive
COC(=O)c1cc(N2CCNCC2)nc2ccccc12	inactive
Cc1ccc(-c2cn(S(=O)(=O)c3cccc([N+](=O)[O-])c3)nc2N)cc1	inactive
CCOc1cc(CN2CCCC(CO)(Cc3ccc(F)cc3F)C2)ccc1OC (stereo not given)	inactive
COc1cc(C2C3=C(CCCC3=O)OC3=C2C(=O)CCC3)ccc1OCC(=O)Nc1ccccc1	inactive
N#Cc1ccc(Oc2cc(C(F)(F)F)nc(-c3ccccn3)n2)cc1	inactive
CSc1nnnn1-c1c(C)cc(C)cc1C	inactive
O=c1o[nH]c(-c2ccccc2)c1N=Nc1c(F)cccc1Cl	inactive
O=C(/C=C/c1ccc(N2CCOCC2)cc1)c1ccccc1	20.6 µM (active)
O=C(CN1C(=O)c2cccc3cccc1c23)Nc1ccccc1	inactive
O=c1[nH]c2cccnc2n(CCNc2ncc(C(F)(F)F)cc2Cl)c1=O	inactive
CCc1nnc(NC(=O)[C@@H](NC(=O)c2cccc(C)c2)C(C)C)s1	inactive
O=C(Nc1ccccc1)c1cccnc1Nc1ccccc1	inactive
Cc1cccn2c(=O)c3cc(C(=O)NC4CCCCC4)sc3nc12	inactive
COc1ccc(OCc2n[nH]c(=S)n2N)cc1	inactive
CC1=C(C)CC(C(=O)NC(C)CCc2ccccc2)C(C(=O)O)C1 (stereo not given)	inactive
O=C(CNC(=O)c1ccccc1)NCC(=O)OCC(=O)c1ccccc1 (Bz-Gly-Gly-OPac)	inactive
